Assay results: the supplement of paper PMC13380429

Test system: Vero E6 infected with SARS-CoV-2
Assay: inhibition of SARS-CoV-2 cytopathic effect; higher = more antiviral protection, active = above 15
Conditions: 48 h

Measured: inhibition of SARS-CoV-2 cytopathic effect

c1ccc(NCc2ccc(CNc3ccccn3)cc2)nc1
inactive: 1 nM 0.1% | 8.33 nM 0.65% | 100 nM -3.43% | 833.33 nM -0.24% | 10000 nM -0.68%

C[C@]12C=CC(=O)C=C1CC[C@@H]1[C@@H]2CC[C@]2(C)OC(=O)CC[C@@H]12 [Testolactone]
inactive: 1 nM -1.05% | 8.33 nM -0.81% | 100 nM -0.43% | 833.33 nM -1.59% | 10000 nM 11.2%

CN1CCOC(c2ccccc2)c2ccccc2C1 (stereo not given) [nefopam]
inactive: 1 nM 1.99% | 8.33 nM 0.54% | 100 nM 2.72% | 833.33 nM -1.03% | 10000 nM -1.47%

CCOC(=O)Nc1cc2c(c(N)n1)N=C(c1ccccc1)[C@H](C)N2 [mivobulin]
inactive: 1 nM 3.19% | 8.33 nM 0.16% | 100 nM 1.34% | 833.33 nM 1.06% | 10000 nM -0.59%

COc1cc(O)c2c(c1)C(=O)c1cc(C)cc(O)c1C2=O [rheochrysidin]
inactive: 1 nM 1.91% | 8.33 nM 1.62% | 100 nM 1.33% | 833.33 nM -0.52% | 10000 nM -0.59%

CC(=O)OC/C=C(C)/C=C/C=C(C)/C=C/C1=C(C)CCCC1(C)C [retinyl-acetate]
inactive: 1 nM -1.78% | 8.33 nM 0.37% | 100 nM -0.15% | 833.33 nM 1.34% | 10000 nM 0.15%

CC[N+]1(C)CCCC(OC(=O)C(O)(c2ccccc2)c2ccccc2)C1 (stereo not given) [pipenzolate]
inactive: 1 nM -0.09% | 8.33 nM -0.02% | 100 nM -2.48% | 833.33 nM -0.83% | 10000 nM -1.6%

CCOc1nc2c(N)ncnc2n1CC
inactive: 1 nM -1.28% | 8.33 nM 2.22% | 100 nM -1.47% | 833.33 nM 1.94% | 10000 nM -1.72%

COc1cc(C=O)ccc1O [vanillin]
inactive: 1 nM 1.74% | 8.33 nM 0.89% | 100 nM 1.04% | 833.33 nM -1.54% | 10000 nM -2.8%

CC(C)(C)CC(=O)Nc1c(F)cc(C(=O)/N=c2\sccn2COP(=O)(O)O)cc1F
inactive: 1 nM 0.06% | 8.33 nM -0.74% | 100 nM -3.11% | 833.33 nM -0.94% | 10000 nM 2.91%

COc1cc([C@@H]2c3cc4c(cc3[C@@H](O[C@@H]3O[C@@H]5CO[C@@H](c6cccs6)O[C@H]5[C@H](O)[C@H]3O)[C@H]3COC(=O)[C@H]23)OCO4)cc(OC)c1O [teniposide]
inactive: 1 nM 1.37% | 8.33 nM 2.49% | 100 nM 4.69% | 833.33 nM 1.54% | 10000 nM -7.08%

CCCCCC(C)N (stereo not given) [tuaminoheptane]
inactive: 1 nM 1.21% | 8.33 nM 1.95% | 100 nM 0.51% | 833.33 nM 3.02% | 10000 nM 1.11%

CCOC(=O)c1ncn2c1CN(C)C(=O)c1cc(N=[N+]=[N-])ccc1-2
inactive: 1 nM 3.15% | 8.33 nM 7.03% | 100 nM 2.59% | 833.33 nM -0.14% | 10000 nM -2.15%

Cc1ccccc1/N=N/c1ccc(NC(=O)c2ccnn2C)c(C)c1
inactive: 1 nM -1.46% | 8.33 nM 0.89% | 100 nM 1.16% | 833.33 nM 2.03% | 10000 nM 0.48%

Cc1c(N2C(=O)[C@@H]3[C@H](O)CCN3C2=O)ccc(C#N)c1Cl
inactive: 1 nM 2.38% | 8.33 nM 3.57% | 100 nM 0.87% | 833.33 nM 2.02% | 10000 nM 1.06%

O=C(O)c1cn(-c2ccc(F)cc2)c2cc(N3CCNCC3)c(F)cc2c1=O [sarafloxacin]
inactive: 1 nM -2.73% | 8.33 nM -5.26% | 100 nM -3.5% | 833.33 nM -5.86% | 10000 nM -4.93%

NCCCCCc1c[nH]cn1 [impentamine]
inactive: 1 nM -2.08% | 8.33 nM -1.69% | 100 nM -0.14% | 833.33 nM -0.52% | 10000 nM 0.02%

C#C[C@]1(OC(=O)CCCCCC)CC[C@H]2[C@@H]3CCC4=CC(=O)CC[C@@H]4[C@H]3CC[C@@]21C [norethisterone-enanthate]
inactive: 1 nM 2.31% | 8.33 nM 0.16% | 100 nM 0.91% | 833.33 nM -1.87% | 10000 nM -1.58%

C[C@@H]1CCCN1CCc1cc2cc(-c3ccc(C#N)cc3)ccc2o1
inactive: 1 nM -2.35% | 8.33 nM -2.18% | 100 nM 1.55% | 833.33 nM -0.35% | 10000 nM 4.34%

Ic1cncc(OC[C@@H]2CCN2)c1
inactive: 1 nM 0.24% | 8.33 nM -0.44% | 100 nM 0.14% | 833.33 nM 1.07% | 10000 nM -0.56%
